Test systems include RPMI-8226 leukemia; OVCAR-8 ovarian; OVCAR-5 ovarian; SK-OV-3 ovarian; IGROV1 ovarian; OVCAR-3 ovarian; HS 578T breast; NCI/ADR-RES ovarian.
Holding throughout (assay): NCI-60 one-dose screen, 48 h (100 = growth as untreated, 0 = no growth, -100 = all killed)
The test system of a further test is SR leukemia. To be noted: 10 µM unless noted.
The subject of another test is OVCAR-4 ovarian. To be noted: 10 µM unless noted.

Molecules are shown by their SMILES. “And” between values parts separate entries of the source, which are not always exact repeats. Equal values may be shown once. Compounds without any hit were thinned out: in the full panel of roughly 83,000, 20% have a hit.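 Single-dose data. Exposure time 48 hours. Values below 10 considered active.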 The source made the active and inactive calls.

For `O=C1OCc2cccc3cccc1c23`, the growth is 93.1% (inactive) in the test with SR leukemia; 100% (inactive) with RPMI-8226 leukemia (10 µM unless noted); 101% (inactive) in the test with OVCAR-8 ovarian (10 µM unless noted); 108% (inactive) with OVCAR-5 ovarian (10 µM unless noted); 97.1% (inactive) in the test on OVCAR-4 ovarian; 112% (inactive) in the test on SK-OV-3 ovarian (10 µM unless noted). For the same compound, the growth in the test on IGROV1 ovarian (10 µM unless noted) was 102% (inactive); in the test with OVCAR-3 ovarian (10 µM unless noted) it was 110% (inactive); in the test with HS 578T breast (10 µM unless noted) it was 102% (inactive); in the test on NCI/ADR-RES ovarian (10 µM unless noted), 108% (inactive).

On to `CC1=CC(O)C2CC1C2(C)C` (stereo not given), for which the growth in the test with SR leukemia was 101% (inactive) and 97.3% (inactive); in the test on RPMI-8226 leukemia (10 µM unless noted), 111% (inactive) and 107% (inactive); with OVCAR-8 ovarian (10 µM unless noted) it was 105% (inactive) and 104% (inactive); in the test on OVCAR-5 ovarian (10 µM unless noted), 104% (inactive) and 110% (inactive); in the test with OVCAR-4 ovarian, 99.7% (inactive) and 108% (inactive); in the test with SK-OV-3 ovarian (10 µM unless noted), 94.3% (inactive) and 104% (inactive). Further, the growth was 101% (inactive) and 99.3% (inactive) with IGROV1 ovarian (10 µM unless noted); 110% (inactive) and 113% (inactive) in the test with OVCAR-3 ovarian (10 µM unless noted); 97.5% (inactive) and 106% (inactive) with HS 578T breast (10 µM unless noted); 108% (inactive) and 109% (inactive) in the test on NCI/ADR-RES ovarian (10 µM unless noted).

For `O=C1C=CC(=O)N1C1c2ccccc2-c2ccccc21`, the growth with SR leukemia was -26.9% (active); with RPMI-8226 leukemia (10 µM unless noted), 90.7% (inactive); in the test with OVCAR-8 ovarian (10 µM unless noted), 99.8% (inactive); with OVCAR-5 ovarian (10 µM unless noted) it was 109% (inactive); in the test with OVCAR-4 ovarian, 110% (inactive); in the test on SK-OV-3 ovarian (10 µM unless noted), 96.5% (inactive). In addition, the growth is 99.4% (inactive) with IGROV1 ovarian (10 µM unless noted), 35.4% (inactive) in the test with OVCAR-3 ovarian (10 µM unless noted), 102% (inactive) in the test with HS 578T breast (10 µM unless noted) and 100% (inactive) in the test on NCI/ADR-RES ovarian (10 µM unless noted).

In the case of `O=C(Nc1c(Cl)cccc1Cl)Oc1cccc2cccnc12`, the growth in the test with SR leukemia is 5.64% [100 µM] (active); in the test with RPMI-8226 leukemia (10 µM) it was 45.7% (inactive); in the test on RPMI-8226 leukemia (100 µM) it was 2.58% (active); in the test on OVCAR-8 ovarian (10 µM), 27% (inactive); with OVCAR-8 ovarian (100 µM), 10.2% (inactive); in the test on SK-OV-3 ovarian (10 µM), 65.4% (inactive). Besides, the growth was 18% (inactive) with SK-OV-3 ovarian (100 µM); 27% (inactive) in the test on IGROV1 ovarian (10 µM); 14.4% (inactive) with IGROV1 ovarian (100 µM); 90.6% (inactive) with HS 578T breast (10 µM); 46.6% (inactive) with HS 578T breast (100 µM); 13.5% (inactive) in the test with NCI/ADR-RES ovarian (10 µM). In the test on NCI/ADR-RES ovarian (100 µM), the growth is 3.5% (active).

Consider `O=C(/C=C\c1cc(Br)ccc1O)/C=C/c1cc(Br)ccc1O`, for which the growth is 1.17% (active) with SR leukemia; 0.234% (active) in the test on RPMI-8226 leukemia (10 µM unless noted); 3.86% (active) with OVCAR-8 ovarian (10 µM unless noted); -22.2% (active) with OVCAR-5 ovarian (10 µM unless noted); 15.2% (inactive) with OVCAR-4 ovarian; 18.9% (inactive) in the test with SK-OV-3 ovarian (10 µM unless noted). For the same compound, the growth in the test on IGROV1 ovarian (10 µM unless noted) was -16.9% (active); in the test on OVCAR-3 ovarian (10 µM unless noted) it was -81.5% (active); in the test on HS 578T breast (10 µM unless noted) it was 37.8% (inactive); with NCI/ADR-RES ovarian (10 µM unless noted) it was 7.59% (active).

As for `CN(C)c1ccc(/C=N/N=C(\C#N)[S][Sn]([Cl])([c]2ccccc2)[c]2ccccc2)cc1`, the growth is 5.61% (active) with SR leukemia; -13.8% (active) with RPMI-8226 leukemia (10 µM unless noted); 60.6% (inactive) in the test with OVCAR-8 ovarian (10 µM unless noted); 13.1% (inactive) with OVCAR-5 ovarian (10 µM unless noted); 28.1% (inactive) in the test with OVCAR-4 ovarian; 99.7% (inactive) in the test on SK-OV-3 ovarian (10 µM unless noted). Further, the growth is 43% (inactive) with IGROV1 ovarian (10 µM unless noted), -80.1% (active) with OVCAR-3 ovarian (10 µM unless noted), 61.7% (inactive) in the test on HS 578T breast (10 µM unless noted) and 66.9% (inactive) in the test on NCI/ADR-RES ovarian (10 µM unless noted).

As for `CN(C)C(=O)SC1=C(c2c(Cl)cccc2Cl)C(=O)c2ccccc21`, the growth is -36.3% (active) in the test with SR leukemia; -2.59% (active) with RPMI-8226 leukemia (10 µM unless noted); 51.7% (inactive) in the test with OVCAR-8 ovarian (10 µM unless noted); 106% (inactive) in the test with OVCAR-5 ovarian (10 µM unless noted); -11.6% (active) in the test with OVCAR-4 ovarian; 110% (inactive) with SK-OV-3 ovarian (10 µM unless noted). Also, the growth is 119% (inactive) in the test on IGROV1 ovarian (10 µM unless noted), -81.5% (active) with OVCAR-3 ovarian (10 µM unless noted), 21.4% (inactive) with HS 578T breast (10 µM unless noted) and 99.1% (inactive) with NCI/ADR-RES ovarian (10 µM unless noted).

`CN(C)C(=O)c1ccc(SC(=S)NCc2ccccc2)cc1`: the growth in the test with SR leukemia is -36.6% [100 µM] (active); in the test on RPMI-8226 leukemia (10 µM) it was 107% (inactive); in the test with RPMI-8226 leukemia (100 µM), -27.3% (active); in the test on OVCAR-8 ovarian (10 µM), 106% (inactive); with OVCAR-8 ovarian (100 µM), -6.08% (active); in the test with OVCAR-5 ovarian (10 µM), 113% (inactive). The growth is 20.1% (inactive) in the test with OVCAR-5 ovarian (100 µM); 108% (inactive) in the test on SK-OV-3 ovarian (10 µM); 108% (inactive) with SK-OV-3 ovarian (100 µM); 116% (inactive) in the test on IGROV1 ovarian (10 µM); -28.3% (active) in the test on IGROV1 ovarian (100 µM); 121% (inactive) with OVCAR-3 ovarian (10 µM). Moreover, the growth with OVCAR-3 ovarian (100 µM) is 46.9% (inactive); with HS 578T breast (10 µM) it was 116% (inactive); in the test on HS 578T breast (100 µM), 45.7% (inactive); in the test on NCI/ADR-RES ovarian (10 µM) it was 111% (inactive); with NCI/ADR-RES ovarian (100 µM) it was 2.6% (active).

Take `Cc1cc(N)c2ccccc2[n+]1CCCCCCCCCC[n+]1c(C)cc(N)c2ccccc21`: the growth in the test with SR leukemia is -53% (active) and 3.2% (active); in the test with RPMI-8226 leukemia (10 µM unless noted), 9.49% (active) and -11.6% (active); in the test on OVCAR-8 ovarian (10 µM unless noted), 26.8% (inactive); in the test with OVCAR-5 ovarian (10 µM unless noted), -58.1% (active); with OVCAR-4 ovarian, 21.2% (inactive) and 19.8% (inactive); in the test with SK-OV-3 ovarian (10 µM unless noted) it was 9.8% (active) and -29.2% (active). The growth is 4.94% (active) and -18.4% (active) in the test on IGROV1 ovarian (10 µM unless noted); -16.7% (active) and 15% (inactive) in the test on OVCAR-3 ovarian (10 µM unless noted); 34.7% (inactive) with HS 578T breast (10 µM unless noted); 66.2% (inactive) and 64.1% (inactive) in the test with NCI/ADR-RES ovarian (10 µM unless noted).

Take `COC(=O)[C@@]12OC[C@]34[C@H]([C@@H](O)[C@@H]1O)[C@@]1(C)[C@H](O)C(=O)C=C(C)[C@@H]1C[C@H]3OC(=O)C(OC(C)=O)[C@@H]24` (stereo not given in full): the growth was -43% (active) with SR leukemia; -69.8% (active) in the test with RPMI-8226 leukemia (10 µM unless noted); -18.6% (active) in the test with OVCAR-8 ovarian (10 µM unless noted); -11.5% (active) in the test on OVCAR-5 ovarian (10 µM unless noted); 3.68% (active) in the test on OVCAR-4 ovarian; -9.46% (active) in the test with SK-OV-3 ovarian (10 µM unless noted). Also, the growth was -58% (active) in the test with IGROV1 ovarian (10 µM unless noted), -48.4% (active) in the test on OVCAR-3 ovarian (10 µM unless noted), -33% (active) in the test with HS 578T breast (10 µM unless noted) and 16% (inactive) with NCI/ADR-RES ovarian (10 µM unless noted).

Source of the values: PubChem BioAssay (NCI).
